# Experimental data published in PubChem BioAssay (EPA / NIEHS).
# Results filed as inconclusive are left out. A structure can be active in one record and inactive in another. Activity calls are given as the source filed them. The calls were made as follows, unless noted: active = hit-call score of the fitted dose curve at least 0.9, where 1 is the maximum; inactive = score below 0.9.
# How the values were obtained:
# [1] = CCTE_Shafer_MEA_dev_firing_rate_mean: CCTE's Neural Network Formation Assay for Mean Firing Rate, Shafer Lab (AID 2284031)
# In short: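 Extracellular spike frequency, AUC over DIV 5–12 recordings, in rat cortical neuron MEA cultures dosed from plating; loss direction vs DMSO.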
# [2] = CCTE_Shafer_MEA_dev_per_burst_spike_percent: CCTE's Neural Network Formation Assay for Percent of Spikes in a Burst, Shafer Lab (AID 2284032)
# In short: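 Value is trapezoidal AUC over recordings on days 5, 7, 9 and 12 of the well-mean fraction of spikes falling in single-electrode bursts; rat cortical cultures exposed continuously from plating, treatment renewed DIV 5 and 9, fitted downward against DMSO.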
# [3] = CCTE_Shafer_MEA_dev_active_electrodes_number: CCTE's Neural Network Formation Assay for Number of Active Electrodes, Shafer Lab (AID 2284040; active = hit-call score of the fitted dose curve at least 0.9, where 1 is the maximum)
# In short: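 Developing rat cortical networks on MEAs, exposed DIV 0–12. Value is the AUC of active-electrode counts (≥5 spikes/min) from days 5, 7, 9, 12, relative to DMSO.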
# [4] = CCTE_Shafer_MEA_dev_burst_rate: CCTE's Neural Network Formation Assay for Burst Rate, Shafer Lab (AID 2284042)
# In short: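 Developmental network assay measuring how 12-day exposure of rat cortical neuron cultures alters bursting on extracellular MEA recordings. Values are AUC of well-mean burst rate across four recording days, relative to DMSO vehicle.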
# [5] = CCTE_Shafer_MEA_dev_bursting_electrodes_number: CCTE's Neural Network Formation Assay for Number of Bursting Electrodes, Shafer Lab (AID 2284043; active = hit-call score of the fitted dose curve at least 0.9, where 1 is the maximum)
# In short: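 Number of electrodes reaching ≥1 burst every 2 min was recorded at DIV 5, 7, 9 and 12 and collapsed as trapezoidal area under the curve. Cultures were rat cortical neurons on MEA plates, dosed continuously from plating with medium and treatment refreshed on DIV 5 and 9.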
# [6] = CCTE_Shafer_MEA_dev_per_burst_interspike_interval: CCTE's Neural Network Formation Assay for Burst Interspike Interval, Shafer Lab (AID 2284044)
# In short: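 Neurons from rat cortex plated onto PEI-coated MEA wells with laminin […] at 1.5 x 10^5 cells/well, then treated from day 0. Media and compound fully replaced on DIV 5 and 9. Extracellular spontaneous firing recorded four times; interspike interval per burst summarised as AUC.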
# [7] = CCTE_Shafer_MEA_dev_interburst_interval_mean: CCTE's Neural Network Formation Assay for Mean Interburst Interval, Shafer Lab (AID 2284046);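 also: well-mean interburst interval of bursting electrodes as AUC over four recording days; curve fitted for decrease in interburst interval relative to DMSO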
# In short: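 Network formation assay in primary rat cortical cultures, exposed from DIV 0 to 12. Mean interburst interval per well, integrated as AUC over four recordings.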
# [8] = CCTE_Shafer_MEA_dev_inter_network_spike_interval_mean: CCTE's Neural Network Formation Assay for Mean Inter-network Spike Interval, Shafer Lab (AID 2284047)
# In short: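 Compound was given at plating to primary rat cortical neurons and renewed with full medium changes on DIV 5 and 9. Extracellular activity was recorded on days 5, 7, 9, 12; AUC values were fitted for loss relative to DMSO control.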
# [9] = CCTE_Shafer_MEA_dev_network_spike_number: CCTE's Neural Network Formation Assay for Number of Network Spikes, Shafer Lab (AID 2284048);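 also: synchronized bursts across electrodes counted on days 5 7 9 12 and integrated as AUC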
# In short: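 Number of network spikes (coordinated firing across electrodes) recorded on days 5, 7, 9 and 12 and summarised as area under the curve. Rat cortical cultures on MEA, continuous compound exposure with full medium/treatment exchange at DIV 5 and 9.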
# [10] = CCTE_Shafer_MEA_dev_network_spike_peak: CCTE's Neural Network Formation Assay for Mean Number of Electrodes in Network Spike, Shafer Lab (AID 2284049)
# In short: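 Rat cortical primary culture, 1.5 x 10^5 cells/well, 48-well MEA (16 electrodes/well). Dosing day 0 through DIV 12, full media/compound exchange DIV 5, 9. AxIS adaptive spike detection; AUC over days 5/7/9/12; loss-of-signal vs DMSO.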
# [11] = CCTE_Shafer_MEA_dev_network_spike_duration_std: CCTE's Neural Network Formation Assay for Standard Deviation of Network Spike Duration, Shafer Lab (AID 2284052);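 also: area under curve of spike duration SD across recording days 5 to 12; hits are decreases in network spike duration SD versus DMSO vehicle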
# In short: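 Developing networks of rat cortical neurons were exposed over twelve days in vitro on 48-well MEA plates. Trapezoidal AUC of recordings (DIV 5–12) was analysed for signal loss relative to DMSO vehicle.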
# [12] = CCTE_Shafer_MEA_dev_per_network_spike_spike_number_mean: CCTE's Neural Network Formation Assay for Mean Number of Spikes in a Network Spike, Shafer Lab (AID 2284053)
# In short: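 First, rat cortical cells (1.5 x 10^5/well) were seeded onto MEA wells; second, dosing began at plating and was refreshed on DIV 5 and 9; finally, network-spike spike counts across DIV 5–12 were summarized as AUC.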
# [13] = CCTE_Shafer_MEA_dev_per_network_spike_spike_percent: CCTE's Neural Network Formation Assay for Percent of Spikes in a Network Spike, Shafer Lab (AID 2284054)
# In short: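 Metric: fraction of spikes falling in a 0.05 s window at network-spike peaks. Recordings were made on days 5, 7, 9 and 12 and collapsed by trapezoidal AUC. Cultures were rat cortical neurons on MEA plates, dosed continuously from plating, re-dosed at media changes.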
# [14] = CCTE_Shafer_MEA_dev_LDH: CCTE's Lactate Dehydrogenase Assay for Cytotoxicity in the Neural Network Formation Assay, Shafer Lab (AID 2284068; active = hit-call score of the fitted dose curve at least 0.9, where 1 is the maximum;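 also: exposure for twelve days from plating with re-dosing on DIV 5 and 9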)
# In short: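 Developing rat cortical networks on MEA plates are exposed to compound for 12 days from plating. LDH activity is measured spectrophotometrically, with DMSO as baseline.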
# [15] = CCTE_Shafer_MEA_dev_AB: CCTE's Alamar Blue Assay for Cytotoxicity in the Neural Network Formation Assay, Shafer Lab (AID 2284083; active = hit-call score of the fitted dose curve at least 0.9, where 1 is the maximum;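 also: resazurin reduction fluorescence as viability of cultured neurons; twelve days of exposure from plating with re-dosing on DIV 5 and 9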)
# In short: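 Cytotoxicity companion to the developmental MEA: primary rat cortical neurons, 12-day exposure starting day 0, compound refreshed DIV 5 and 9; resazurin fluorescence, fitted against DMSO vehicle.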
# [16] = UKN2_HCS_IMR90_neural_migration: University of Konstanz (UKN) Leist Lab Neural Crest Cell Migration Assay in human induced IMR90 Pluripotent Stem Cells (UKN2) (AID 2284204); details: actives raise or lower the signal
# In short: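 High-content imaging of calcein-AM and Hoechst stained cells quantifies migration into a stopper-defined gap after 24 h compound exposure. Neural crest cells from IMR90 iPSC migrated 24 h in EGF/FGF N2-S medium before dosing; DMSO baseline.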
# [17] = IUF_NPC1b_proliferation_BrdU_72hr: Leibniz Research Institute for Environmental Medicine (IUF) 72-hour Neural Progenitor Cell Bromodeoxyuridine (BrdU) Proliferation Assay (NPC1b) (AID 2284207)
# In short: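 Human fetal cortex-derived (GW 16-19) neural progenitor spheres, 0.25-0.35 mm, one per well in EGF/FGF proliferation medium, exposed to compound for 72 h at 37C, pH 7.2-7.6. BrdU incorporation over the final 16 h read by luminescence ELISA, relative to DMSO.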
# [18] = IUF_NPC1a_proliferation_area_72hr: Leibniz Research Institute for Environmental Medicine (IUF) 72-hour Neural Progenitor Cell Proliferation Area Assay (NPC1a) (AID 2284208)
# In short: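 Spheres of 0.3 mm are plated singly in growth-factor medium and exposed from day 0. After three days at 37C and 5% CO2, sphere area is measured by phase contrast imaging, with activity referenced to DMSO.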
# [19] = IUF_NPC1_viability_72hr: Viability Assessment at 72 hours in the Leibniz Research Institute for Environmental Medicine (IUF) Neural Progenitor Cell Proliferation Assay (NPC1) (AID 2284209)
# In short: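 Three-day continuous exposure of human neural progenitor spheres under EGF/FGF-driven proliferation; cell viability scored by alamar blue signal versus DMSO.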
# [20] = CCTE_Mundy_HCI_Cortical_Synap_Neur_Matur_NeuriteSpotCountPerNeuriteLength: CCTE's Synaptogenesis and Neurite Maturation Assay in rat cortical cells for Neurite Spot Count per Neurite Length, Mundy Lab (AID 2284210)
# In short: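 Synaptophysin spots per unit neurite length, measured by automated imaging of MAP2/synaptophysin/Hoechst-stained neurons. Cultures from rat cortex received chemical at DIV 7 with media change through DIV 12; glial growth arrested by AraC at DIV 5; DMSO baseline.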
# [21] = CCTE_Mundy_HCI_Cortical_Synap_Neur_Matur_BPCount: CCTE's Synaptogenesis and Neurite Maturation Assay in rat cortical cells for Branch Point Count, Mundy Lab (AID 2284211)
# In short: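 In this multiplexed morphology assay, cortical cells from rat receive chemicals at DIV 7 and are fixed at DIV 12, then immunostained and imaged; branch points are counted, with DMSO as baseline.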
# [22] = CCTE_Mundy_HCI_Cortical_NOG_NeuriteCount: CCTE's Neurite Outgrowth Assay in rat cortical cells for Neurite Count, Mundy Lab (AID 2284212);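 also: cells fixed about two days after chemical exposure began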
# In short: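 Rat cortical primary cells; compound added 2 h post-plating, 1/10 dilution of working solution. Anti-betaIII-tubulin/AF488 ICC; ArrayScan neurite count vs DMSO.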
compound,measurement,setting,value
CCCCCC=C(C)C(CC)CCO (stereo not drawn),outcome,[1],inactive
same,outcome,[2],inactive
same,outcome,[3],inactive
same,outcome,[4],inactive
same,outcome,[5],inactive
same,outcome,[6],inactive
same,outcome,[7],inactive
same,outcome,[8],inactive
same,outcome,[9],inactive
same,outcome,[10],inactive
same,outcome,[11],inactive
same,outcome,[12],inactive
same,AC50,[13],5 µM (active)
same,outcome,[13],inactive
same,outcome,[14],inactive
same,outcome,[15],inactive
same,outcome,[16],inactive
same,outcome,[17],inactive
same,outcome,[18],inactive
same,outcome,[19],inactive
same,outcome,[20],inactive
same,outcome,[21],inactive
same,outcome,[22],inactive
